Assay results reported in PubChem BioAssay (NCI).
Compounds without any hit were thinned out: in the full panel of roughly 83,000, 20% have a hit.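 Growth was measured after 48 h exposure to one concentration of compound in 96-well plates. Values under 10 count as active.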 Unmarked numbers belong to inactive results. Active and inactive are the calls of the source.

What was measured:
Experiment in all cases: NCI-60 one-dose screen, 48 h (100 = growth as untreated, 0 = no growth, -100 = all killed)
Settings in all cases: 10 µM unless noted
HCT-15 colon = test system: HCT-15 colon
HT29 colon = test system: HT29 colon
SNB-75 CNS = test system: SNB-75 CNS
SNB-19 CNS = test system: SNB-19 CNS
U251 CNS = test system: U251 CNS
PC-3 prostate = test system: PC-3 prostate
SK-MEL-5 melanoma = test system: SK-MEL-5 melanoma
UACC-62 melanoma = test system: UACC-62 melanoma
SK-MEL-28 melanoma = test system: SK-MEL-28 melanoma
SK-MEL-2 melanoma = test system: SK-MEL-2 melanoma
EKVX NSCLC = test system: EKVX NSCLC
SN12C renal = test system: SN12C renal
UO-31 renal = test system: UO-31 renal
TK-10 renal = test system: TK-10 renal
ACHN renal = test system: ACHN renal
A498 renal = test system: A498 renal
CCRF-CEM leukemia = test system: CCRF-CEM leukemia
MOLT-4 leukemia = test system: MOLT-4 leukemia
CAKI-1 renal = test system: CAKI-1 renal
LOX IMVI melanoma = test system: LOX IMVI melanoma

Structure (SMILES) | growth (HCT-15 colon) | growth (HT29 colon) | growth (SNB-75 CNS) | growth (SNB-19 CNS) | growth (U251 CNS) | growth (PC-3 prostate) | growth (SK-MEL-5 melanoma) | growth (UACC-62 melanoma) | growth (SK-MEL-28 melanoma) | growth (SK-MEL-2 melanoma) | growth (EKVX NSCLC) | growth (SN12C renal) | growth (UO-31 renal) | growth (TK-10 renal) | growth (ACHN renal) | growth (A498 renal) | growth (CCRF-CEM leukemia) | growth (MOLT-4 leukemia) | growth (CAKI-1 renal) | growth (LOX IMVI melanoma)
Cc1nc2ccccc2n1CC1C(=O)NC(=O)NC1=O | 106% | 107% | 94.1% | 98.5% | 99.4% | 103% | 100% | 103% | 108% | 120% | 106% | 104% | 91.3% | 107% | 109% | -34.3% (active) | 103% | 98.1% |  | 
C=C(C)C1CCC2(C)OC2C1 (stereo not given) | 112% | 109% | 80.4% | 110% | 118% | 109% | 109% | 103% | 127% | 111% | 87.4% | 108% | 115% | 100% | 104% | 141% | 110% | 90.7% | 81.2% | 
CN1CCN(c2ccc(-c3cc4c(Nc5ccc(F)c(Cl)c5)ncnn4c3)cc2)CC1 | -12.8% (active) | 7.09% (active) | 80.5% | 103% | 66% | 80.8% | 87.5% | 53.2% | 71.5% | 103% | 83.5% | 70.1% | 82.7% | 73.6% | 44% | 61.9% | 28.9% | 34.2% |  | 
CCN(CC)CCNC(=O)c1cn2ncnc(Oc3ccc(NC(=O)Nc4ccc(Cl)c(C(F)(F)F)c4)cc3)c2c1C | -65.2% (active) | -68.2% (active) | -27% (active) | -83.4% (active) | -78% (active) | -79.2% (active) | -99% (active) | -81.2% (active) | -89.9% (active) | -51.7% (active) | -47.7% (active) | -92.5% (active) | -92% (active) | -66% (active) | -55.2% (active) | -6.51% (active) | -8.36% (active) | -45% (active) | -58.9% (active) | 
O=c1c2cccc(F)c2sc2c(NCCCNCCO)nc3ccccc3c12 | 11.4% | -39.8% (active) | 45.5% | 44.1% | 38.8% | 38.3% | 71.7% | 59.8% | 64.2% | 89.8% | 55.4% | 43.5% | 19% | 48.6% | 15.3% | 40.9% | 22.7% | -6.18% (active) | 3.45% (active) | 
Cc1cc(Cl)ccc1NS(=O)(=O)c1ccc(-c2cnc(C3CC3)o2)cc1 | 14.1% | 5.04% (active) | -2.31% (active) | 22.8% | 24.8% | 26.6% | 20.4% | 26.7% | 49.1% | 80.4% | 32.4% | 46.7% | 45.8% | 66.9% | 27.5% | -5.2% (active) | 22% | 2.78% (active) | 43.4% | 
O=c1c2cc(F)ccc2sc2c(NCCO)nc3ccccc3c12 | 101% | 107% | 87% | 94% | 97.6% | 105% | 99.4% | 94.2% | 126% |  | 83.3% | 98.4% | 77.8% | 114% | 103% | 80.6% | 105% | 104% | 90.8% | 97.2%
NCCOc1ncccc1/C=C1\c2ccccc2-c2ccc(C(F)F)cc21 | 28.8% | 48.9% | 53.2% | 40.4% | 35.9% | 50.9% |  | 68.2% | 82% | 115% | 79.7% | 16.8% | 31.1% | 86.6% | 4.83% (active) | 47.5% | 6.32% (active) | 2.92% (active) | 35.5% | 12.3%
COc1cc(C(=O)N2N=C(c3ccc(S(C)(=O)=O)cc3)CC2c2ccco2)cc(OC)c1OC (stereo not given) | 39.4% | 24.9% | 46.9% | 75.9% | 57.7% | 51% |  | 29.3% | 89.2% | 59.1% | 86% | 92.5% | 18.6% | 106% | 48.5% | 76.7% | 42% |  | 43.7% | 50.5%
CCOC(=O)Nc1ccc(-c2nc(-c3cccc(OC)c3)c(-c3ccnc(Br)c3)[nH]2)cc1 | 5.65% (active) | 25.7% | 32.6% | 46.1% | 39% | 11.2% |  | 21.2% | 42% | 38.3% | 30.1% | 48.9% | 16.3% | 71.4% | 24.3% | 22.4% | 16.7% | 14.3% | 32.7% | 4.57% (active)
COC1=C(C)C(=O)c2c(c(CCCl)c3n2CCC3OC(C)=O)C1=O (stereo not given) | 1.95% (active) | -15.6% (active) | -44.6% (active) |  | -9.94% (active) | -10.6% (active) | -66.7% (active) | -71% (active) | -32% (active) | -45.6% (active) | 0.0316% (active) | 3.34% (active) | -60.9% (active) | -37.9% (active) | -3.88% (active) | -87.8% (active) | 50.2% | 34.4% | 0.742% (active) | -34.8% (active)
COc1ccc(/C=C/c2c(C(=O)/C=C/c3ccc(Cl)cc3)c(C)nc3ccccc23)cc1 | -0.536% (active) | 13.6% | 50.6% | 25% | 19.4% | 29.2% |  | 33.7% | 23.8% | 45.7% | 47.9% | 17.2% | -21.3% (active) | 56.2% | 13.5% | 39.6% | 5.29% (active) |  | 29.5% | -62.2% (active)
CCCCN(C)N=Nc1ccc(C(N)=O)cc1 | 114% | 107% | 97.3% | 105% | 108% | 103% |  | 98.7% | 104% | 107% | 96.2% | 96.7% | 57.1% | 111% | 107% | 89.7% | 110% | 87.7% | 59% | 107%
Cc1cccc(NCc2cn(-c3ccc(C(=O)O)cc3)nc2-c2ccc(C(=O)O)cc2)n1 | 107% | 107% | 87.4% | 104% | 108% | 103% |  | 101% | 104% | 120% | 102% | 101% | 88% | 102% | 103% | 95.5% | 104% | 105% | 95.7% | 100%
Cc1ccc(C(CC(=O)O)c2c(C)[nH][nH]c2=O)cc1 (stereo not given) | 103% | 113% | 92.9% | 98.5% | 96.4% | 105% |  | 96.1% | 110% | 113% | 105% | 98.2% | 93% | 98.6% | 104% | 112% | 97.1% | 98.8% | 101% | 95.5%
Cc1ccc(C(=O)NN2C(=O)CSC2c2ccc(Cl)cc2)cn1 (stereo not given) | 90.1% | 105% | 95.8% | 85.6% | 93.3% | 87.5% |  | 93.5% | 90.8% | 102% | 110% | 91.4% | 21.8% | 128% | 96.5% | 164% | 117% | 82.2% | 80.7% | 97.4%
